The supplement of paper PMC12350171
Structures can show the parent of a compound that is named as a salt. A number with no mark means an inactive call.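 Rule for the calls: active = AUC significantly below DMSO controls by Student t-fit with adjusted P under 0.01; inactive = not significantly reduced.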

Test system: Haemophilus parainfluenzae
Assay: growth AUC normalised to DMSO control (fraction of control); higher = less growth inhibition, active = hit call of the paper
Settings: 20 µM
Method in brief: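 Pathogens were passaged twice under anaerobic conditions, then inoculated into pre-reduced mGAM plates at a starting OD578 of 0.01, with compound at 20 μM and 1% DMSO, and sealed with breathable membranes. For Haemophilus parainfluenzae, the medium was supplemented with hemin and NAD. OD578 was read every hour for 24 h in three biological replicates. Growth-curve AUC was calculated by the trapezoidal rule up to the exponential-to-stationary transition and normalised to DMSO controls on the same plate.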

SMILES	growth AUC normalised to DMSO control
NCCCC(O)(P(=O)(O)O)P(=O)(O)O [Alendronate sodium]	1.05
CCCNC(C)C(=O)Nc1ccccc1C (stereo not drawn) [Prilocaine hydrochloride]	1.01
CCOC(=O)[N-]c1c[n+](N2CCOCC2)no1 [Molsidomine]	1.03
CCn1cc(C(=O)O)c(=O)c2cnc(N3CCCC3)nc21 [Piromidic acid]	1.03
CC(CN(C)C)CN1c2ccccc2Sc2ccccc21 (stereo not drawn) [Trimeprazine tartrate]	0.94
C(=C\c1ccccc1)/CN1CCN(C(c2ccccc2)c2ccccc2)CC1 [Cinnarizine]	0.817
CC[N+](CC)(CC(=O)Nc1c(C)cccc1C)Cc1ccccc1 [Denatonium benzoate]	1.05
CCN1C(=O)NC(c2ccccc2)C1=O (stereo not drawn) [Ethotoin]	1.01
CC(N)(Cc1ccc(O)c(O)c1)C(=O)O (stereo not drawn) [(L) Methyldopa]	1.04
CCC[C@H](N[C@@H](C)C(=O)N1[C@H](C(=O)O)C[C@@H]2CCCC[C@@H]21)C(=O)OCC [Perindopril]	1.01
COc1cc(N)c(Cl)cc1C(=O)NC1CCN(Cc2ccccc2)CC1 [Clebopride maleate]	0.989
CN(C)CCOC(c1ccccc1)c1ccccc1.Cn1c(=O)c2[nH]c(Cl)nc2n(C)c1=O [Dimenhydrinate]	0.901
CCCCC1(COC(=O)CCC(=O)O)C(=O)N(c2ccccc2)N(c2ccccc2)C1=O [Suxibuzone]	0.995
